# Source: PubChem BioAssay AID485341 (National Center for Advancing Translational Sciences (NCATS), 2010)
# Among all 330,000 compounds or so, about 1,700 (0.52%) were called active. Where a call stands in place of a potency, no number is given. This excerpt belongs to a sample that is enriched for actives. Unmarked numbers belong to inactive results. The call rests on the fitted dose curve; in most records, active means well fitted inhibition curve with a large enough effect; inconclusive means small, poorly fitted or top-dose-only effect; inactive means no such curve, though single readings can be large or run the other way.
# Target: Beta-lactamase (Escherichia coli (strain K12)) (UniProt P00811)
# Assay: qHTS Inhibitors of AmpC Beta-Lactamase (assay without detergent); further: nearly all actives have a fitted effect of over 20% in size
# Settings: AmpC nitrocefin hydrolysis, absorbance 480 nm, 0.0001% Triton; series mostly up to 57.1 µM
# Protocol: NIH Molecular Libraries Probe Production Network [MLPCN] NIH Chemical Genomics Center [NCGC] Assay Provider: Professor Brian Shoichet, UCSF Assay Overview: This aggregation profiling approach exploits the sensitivity of aggregate formation to detergent. Inhibition of b-lactamase is measured in the presence and absence of 0.01% Triton X-100. This particular assay had the prescence of 0.01% Triton X-100. See Pubchem assay "Promiscuous and Specific Inhibitors of AmpC Beta-Lactamase (assay without detergent)" for related screen. Compounds that inhibit only in the absence of detergent are considered likely promiscuous aggregators. A screen of 1,030 compounds was performed in Brian Shoichet's lab in 96-well format. AmpC activity was measured by following the absorbance at 480 nm. Nitrocefin is a chromogenic substrate: while nitrocefin is yellow (lmax 390 nm), the product of its hydrolysis is red (lmax 486 nm, 17,000 M-1). AmpC beta lactamase was provided by Shoichet Lab, UCSF.
# Buffer: 20 mM phosphate buffer, pH 7.0 Triton X-100: No Detergent screen: 0.0001%, Detergent screen: 0.01%. Reagents/Controls: Buffer in columns 3 and 4 as negative control (no enzyme). 5.3 nM AmpC in columns 1, 2, 5-48. Titration of UCSF compound 9 control (from 10 mM, then 1:2) pin-transferred to column 2. Column 1 is neutral (100% activity). Assay Steps: Six uL of reagents were dispensed to 1536-well Greiner black clear bottom plates. Compounds and controls (23 nL) were transferred via Kalypsys PinTool. The plates were incubated for 15 min at room temperature, and then 2 uL of 800 uM solution of nitrocefin was added to start the reaction. The plates were immediately transferred to and read every 20 seconds for 4 min on ViewLux (Perkin-Elmer) High-throughput CCD imager using 480 nm absorbance protocol. During dispense, reagent bottles were kept submerged into 4 deg C water bath. Keywords: NIH Roadmap, MLSCN, MLI, MLSMR, qHTS, NCGC, AmpC Beta-Lactamase, Aggregation
# Potency means the concentration at half of the fitted maximal effect.
# Chain of Beta-lactamase (Escherichia coli (strain K12)) (P00811 whole entry, looked up): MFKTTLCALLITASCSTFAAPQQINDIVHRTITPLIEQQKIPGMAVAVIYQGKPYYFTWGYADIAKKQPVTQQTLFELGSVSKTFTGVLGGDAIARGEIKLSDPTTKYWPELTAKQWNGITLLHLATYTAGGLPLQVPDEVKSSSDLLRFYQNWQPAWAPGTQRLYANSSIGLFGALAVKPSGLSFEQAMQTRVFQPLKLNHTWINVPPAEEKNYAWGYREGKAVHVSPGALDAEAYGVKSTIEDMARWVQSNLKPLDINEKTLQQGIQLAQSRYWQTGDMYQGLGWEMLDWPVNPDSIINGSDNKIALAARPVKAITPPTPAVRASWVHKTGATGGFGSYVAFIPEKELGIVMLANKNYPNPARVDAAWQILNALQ
SMILES,Potency,"activity change, negative = inhibition"
CCOC(=O)c1c(CNCc2ccccc2F)c2sc(C)cc2n1C,inactive,–
c1csc(-c2nnc(COc3ccc4c(c3)OCO4)o2)c1,inactive,–
O=C1CCC(=O)N(c2ccccc2)N1,inactive,–
O=C(Cc1cccs1)Nc1nnc(SCc2ccc(F)cc2)s1,inactive,–
Cc1ccc(C(=O)N/C(=C\c2ccco2)C(=O)NC2CCS(=O)(=O)C2)cc1 (stereo unspecified),inactive,–
COCCOC(=O)c1[nH]c2c(c1C)C(=O)CC(c1ccc(OC)cc1)C2 (stereo unspecified),inactive,–
COc1ccccc1CCNC(=O)C(=O)NCCC1CCCCN1S(=O)(=O)c1cccs1 (stereo unspecified),inactive,–
Nc1cc(N2CCCCCC2)c2nonc2c1[N+](=O)[O-],inactive,–
Cc1ccccc1-c1nc(CS(=O)(=O)CC(=O)N2CCc3ccccc3C2)c(C)o1,11.2 µM (active),–
COc1ccc(C(CC(=O)c2ccccc2)S(=O)(=O)c2ccccc2)cc1 (stereo unspecified),inactive,–
CCOCCn1[nH]c2ccccc2c1=O,inactive,–
Cc1ccc2c(c1)C(c1ccccc1)N(C(=O)c1ccc(F)cc1)CC(=O)N2 (stereo unspecified),inactive,–
CCC[C@H]1CCCC/C=C\CCCC(=O)OCCN1C(=O)OC(C)(C)C,inactive,–
COc1ccc(C(=O)NCC2CCCN2S(=O)(=O)c2cccs2)cc1OC (stereo unspecified),inactive,–
CC(C)CN(C(=O)COC(=O)c1ccc2ccccc2c1)c1c(N)n(Cc2ccccc2)c(=O)[nH]c1=O,inactive,–
CCSc1nc2sc3c(c2c(=O)[nH]1)CC(C)(C)OC3,inactive,–
COC(=O)C1(C)NC(c2ccc(F)cc2)C2C(=O)N(c3ccccc3)C(=O)C21 (stereo unspecified),inactive,–
Clc1ccccc1-c1cc(COc2ccc3ccccc3c2)no1,inactive,–
CCOc1c2ccc(C(=O)NCc3ccc(OC(F)(F)F)cc3)cc2nn1C,inactive,–
O=C1CCN(Cc2ccc([N+](=O)[O-])cc2)CCN1[C@H](CO)Cc1ccccc1,inactive,–
O=C(Cc1ccccc1)NCC1OCCc2ccccc21 (stereo unspecified),inactive,–
O=C(COC(=O)c1cc(=O)[nH]c2ccccc12)Nc1nc(-c2cccc(Br)c2)cs1,14.1 µM (active),–
O=C(NCc1ccc(Cl)cc1)C(=O)NCC1CCCN1S(=O)(=O)c1cccs1 (stereo unspecified),35.5 µM (active),–
O=C(CSc1nnc(-c2cccs2)n1Cc1ccccc1)N1CCc2ccccc2C1,inactive,–
COCCN(CCOC)S(=O)(=O)c1ccc(C(=O)Nc2nc3c(s2)CCc2ccccc2-3)cc1,inactive,–
Cc1ccccc1SCC(=O)OCC(=O)N1CC(=O)Nc2ccccc21,inactive,–

SMILES,Potency,"activity change, negative = inhibition"
Cc1cc(=O)oc(C)c1C(=O)Nc1cnc2ccccc2c1,inactive,–
Cc1cccc(C(=O)OCC(=O)Nc2sc3c(c2C#N)CCC3)c1,inactive,–
CCOc1ccc2[nH]c(C(=O)N/N=C/c3cccc(OC)c3OC)cc2c1,inactive,–
Cc1ccc(CNC(=O)CCNS(=O)(=O)c2cccc3nonc23)cc1,inactive,–
CCOCCCNC(=O)c1ccc(CS(=O)(=O)c2cccc(C(F)(F)F)c2)o1,inactive,–
CCCC(CNC(=O)COC(=O)C1=NNC(=O)CC1)c1ccc(Cl)cc1Cl (stereo unspecified),inactive,–
O=S(=O)(Nc1cccc(-c2ccc(N3CCOCC3)nn2)c1)c1ccc(Cl)c(Cl)c1,inactive,–
CCc1ccc(C(=O)NN=C2CCCCCC2)s1,inactive,–
COC(=O)CCC(=O)N1CCCC(CO)(Cc2ccccc2)C1 (stereo unspecified),inactive,–
CC/C(C)=N/Nc1nc2sc3c(c2c(=O)[nH]1)CC(C)(C)OC3,1.12 µM (active),–
CC(=O)Nc1ccc(C(=O)OCC(=O)Nc2ccc([N+](=O)[O-])cc2C(F)(F)F)cc1,inactive,–
COc1ccccc1C(CNC(=O)c1cccc(S(=O)(=O)Nc2ccc(F)cc2)c1)N(C)C (stereo unspecified),inactive,–
COc1ccc(-n2nnnc2SCC(=O)c2ccc(OC)c(OC)c2)cc1,inactive,–
O=C(NCC(c1ccco1)N1CCc2ccccc21)c1cccc(F)c1 (stereo unspecified),inactive,–
c1nc(COc2nsnc2N2CCOCC2)cs1,inactive,–
O=S(=O)(c1ccc(Cl)s1)N1CCC2(CC1)OCCO2,inactive,–
COCCn1c(CN2CCC(Cc3ccccc3)CC2)nc2c1c(=O)n(C)c(=O)n2C,inactive,–
C[C@H](NC(=O)c1ccccc1)C(=O)OCC(=O)c1c[nH]c2ccccc12,inactive,–
O=C(COC(=O)c1ccc(Oc2ccccc2)cc1)Nc1nnc(-c2ccccc2)o1,12.6 µM (active),–
CCOC(CNC(=O)C(=O)NCC(c1ccco1)N1CCN(c2ccc(OC)cc2)CC1)OCC (stereo unspecified),inactive,–
CC(C)Cn1c(CN(Cc2ccccc2)Cc2ccccc2)nc2c1c(=O)n(C)c(=O)n2C,3.55 µM (active),–
Cn1c(=O)n(C)c2cc(NS(=O)(=O)c3ccc(F)cc3)ccc21,–,-28.5% [at 2.29 µM]
Cc1ccc(S(=O)(=O)N2CCCC2CO)cc1 (stereo unspecified),inactive,–
Cc1ccc(NS(=O)(=O)c2ccc(C(C)(C)C)cc2)cn1,inactive,–
CSc1ccccc1NC(=O)C(C)N1C(=O)c2ccccc2S1(=O)=O (stereo unspecified),inactive,–
O=C(CN1C(=O)NC2(CCCCC2)C1=O)NCCC1=CCCCC1,inactive,–

SMILES,Potency,"activity change, negative = inhibition"
COc1ccc(CSc2nnnn2-c2ccc(C(=O)O)cc2)cc1,inactive,–
CC1=C[C@H]2Cc3cc(C)cc(C)c3S(=O)(=O)[C@@H]2C=C1,inactive,–
Cc1cc(=O)[nH]c(SCc2cccc(F)c2)n1,inactive,–
Cc1ccc(-n2c(C)cc(C(=O)CSc3nnc4ccccn34)c2C)cc1,inactive,–
Cc1ccc(C(=O)NNC(=O)CSc2nnc3ccccn23)cc1,inactive,–
O=C(O)c1ccc(/C=C2\SC(=S)N(NC(=O)c3ccc(Br)cc3)C2=O)cc1,inactive,–
COC(=O)c1c(NC(=O)c2ccc(S(=O)(=O)N3CCOCC3)cc2)sc2c1CCN(C(C)C)C2,inactive,–
Cc1ccccc1C(=O)O,inactive,–
CN(C)CCN(Cc1ccccc1)S(=O)(=O)c1csc(C(N)=O)c1,inactive,–
CC(C)C(=O)N1CC(=O)Nc2ccc(F)cc2C1c1ccc(F)cc1 (stereo unspecified),inactive,–
CS(=O)(=O)N1CCN(C(=O)CSc2ccccc2)CC1,inactive,–
CSc1ccc(S(=O)(=O)Nc2cccc(F)c2)cc1,0.251 µM (active),–
O=S(=O)(Nc1ncccn1)c1ccc(NS(=O)(=O)c2cccc(Cl)c2Cl)cc1,inactive,–
Cc1c(Cl)cnc(NC(=O)COC(=O)c2ccc(S(=O)(=O)NCc3ccco3)cc2)c1Cl,inactive,–
Cc1cc2ccccn2c1C(=O)c1cccc(F)c1,inactive,–
O=C(Nc1ccc(S(=O)(=O)N2CCc3ccccc3C2)cc1)c1ccccc1,inactive,–
Cc1ccc(C)c(NC(=O)CSc2nnc(Cc3cccn3C)n2-c2ccc(F)cc2)c1,inactive,–
CCCCCn1c(SCCC(C)C)nc2c1c(=O)[nH]c(=O)n2C,inactive,–
COc1cccc(Cn2cc(/C=N/NC(=O)c3cc(O)cc(O)c3)c3ccccc32)c1,7.94 µM (active),–
O=S(=O)(NCc1ccco1)c1cnc(Cl)c(Cl)c1,inactive,–
Cc1ccccc1C(=O)OC1OC(=O)C(Cl)=C1Nc1ccccc1 (stereo unspecified),6.31 µM (active),–
O=C(N[C@@H](Cc1ccccc1)C(=O)OCc1ccccc1)c1nc[nH]c1C(=O)N[C@@H](Cc1ccccc1)C(=O)OCc1ccccc1,inactive,–
CCCc1noc2c1/C(=N\O)CCC2,inactive,–
Cc1cccc(C(C)C)c1NC(=O)COC(=O)C1CC(=O)N(Cc2ccccc2)C1 (stereo unspecified),inactive,–
O=C(NC1CC1)C1=C[C@H](c2c[nH]c3ccccc23)C[C@H](OCc2ccc(CO)cc2)O1,inactive,–
O=C(Cn1nc(Cc2cccnc2)c2ccccc2c1=O)NCC1CCCO1 (stereo unspecified),0.501 µM (active),–

SMILES,Potency,"activity change, negative = inhibition"
COc1ccc(NC(=O)C(=O)NCC(c2ccco2)N2CCc3ccccc3C2)cc1 (stereo unspecified),28.2 µM (active),–
COc1ccc(C2CC(c3ccc(C)cc3)Nc3ncnn32)cc1 (stereo unspecified),inactive,–
CC(C)n1c(=O)c(C=Nc2ccc(Br)cc2)c(O)n(Cc2ccco2)c1=O,14.1 µM (active),–
CSc1ccc(CCNC(=O)CS(=O)(=O)Cc2nc(-c3ccccc3F)oc2C)cc1,inactive,–
COCCn1c(CN(Cc2ccccc2)Cc2ccccc2)nc2c1c(=O)n(C)c(=O)n2C,inactive,–
CCCOC(=O)c1[nH]c2c(c1C)C(=O)CC(c1cccs1)C2 (stereo unspecified),inactive,–
CCCOC(=O)c1[nH]c2c(c1C)C(=O)CC(c1cc(OC)c(OC)c(OC)c1)C2 (stereo unspecified),2.51 µM (active),–
O=C(c1ccc(Cl)nc1)N1CCN(S(=O)(=O)c2ccc3c(c2)OCCO3)CC1,inactive,–
CC1(C)C2CC=C(/C=N/NC(=O)c3ccc(Cl)cc3)C1C2 (stereo unspecified),11.2 µM (active),–
COC(=O)c1ccc(/C=N/N2C(C)CCCC2C)cc1 (stereo unspecified),inactive,–
CC(C)CCn1c(CN(C)Cc2ccccc2)nc2c1c(=O)n(C)c(=O)n2C,inactive,–
N/C(=N\S(=O)(=O)c1ccc(Cl)cc1)N1CCOCC1,inactive,–
O=C(CCc1ccccc1Cl)Nc1ccc(S(=O)(=O)Nc2nccs2)cc1,inactive,–
Cc1cc(NC(=O)CS(=O)(=O)c2cn(C)c3ccccc23)no1,10 µM (active),–
Cc1ccc(CCC(=O)Nc2ncc(Cc3cc(Cl)ccc3Cl)s2)o1,20 µM (active),–
CNC(=S)N/N=C/c1cn(Cc2ccc(C)cc2)c2ccccc12,inactive,–
COc1ccc(-n2c(SCC(=O)NCc3ccco3)nnc2-c2c[nH]c3ccccc23)cc1,3.55 µM (active),–
COc1ccc(-c2cc(C(=O)N(C)CC(=O)Nc3ccccc3Cl)c3ccccc3n2)cc1OC,inactive,–
O=C1OC(NC(=O)c2ccccc2)C(N2CCOCC2)=C1Cl (stereo unspecified),inactive,–
CCOc1ccc(N2C(=O)CSC2=NC#N)cc1,inactive,–
Cc1csc2ncc(C(=O)N(Cc3ccccc3)c3ccccn3)c(=O)n12,5.62 µM (active),–
O=C(COc1ccc([N+](=O)[O-])cc1)Nc1cccc(C(=O)Nc2ccccc2C(=O)O)c1,inactive,–
O=C(O)CCN=C1CCc2ccccc2N1,inactive,–
